Test results from PubChem BioAssay (NCI).
The panel holds about 83,000 compounds, 20% with a hit somewhere; the sample as a whole holds those more often.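 Each cell line was grown in a 96-well plate and treated with one concentration of compound for 48 hours. Values below 10 were considered active.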 Values without a mark were called inactive. Calls of active or inactive are those of the source.

Tested on: SK-MEL-5 melanoma
Assay: NCI-60 one-dose screen, 48 h (100 = growth as untreated, 0 = no growth, -100 = all killed)
Settings: 10 µM unless noted
Experimental: Growth inhibition of the SK-MEL-5 human tumor cell line is measured as a screen for anti-cancer activity. Cells are grown in 96 well plates and exposed to the test compound for 48 hours. Compounds are tested at a single concentration, which is 10^-5 M for most compounds. The reported endpoint is percent growth (GI% or GIPRCNT), where numbers from 0 - 100% represent growth inhibition, and numbers from -100% - 0 represent cell death. For example, a value of 40 represents 60% growth inhibition. A value of 0 means no net growth occurred over the course of the experiment. A value of -40 indicates 40% of cells at the beginning of the experiment died by the end of the experiment. A value of -100 means all cells are dead at the end of the experiment.
NCI-60 Human Tumor Cell Lines Screen was performed using the standard one-dose NCI protocol, which is described in more detail at https://dtp.cancer.gov/discovery_development/nci-60/default.htm.
Compounds with GIPRCNT values below 10 were considered active. Activity score was based on GIPRCNT using the following formula: […]
Score is 0 for GIPRCNT values of 100 or above, 50 for GIPRCNT values of 0, and 100 for GIPRCNT values of -100.

Q: With `CCOC(=O)C1=C(N)Oc2c(sc3c(CC)cccc23)C1c1ccc(F)cc1` (stereo not given) as the compound, how does the growth read?
A: 61.1%

Q: Which growth does the source give for `Cc1nc(/N=C(\N)NC(=O)Nc2cccc(Cl)c2)sc1C` here?
A: 80.2%

Q: `NC[C@@H]1O[C@H](O[C@@H]2[C@@H](CO)OC(O[C@@H]3[C@@H](O)[C@H](N)C[C@H](N)[C@H]3OC3O[C@H](CN)[C@@H](O)[C@H](O)[C@H]3N)[C@@H]2O)[C@H](N)[C@@H](O)[C@@H]1O` (stereo not given in full) was tested. Which growth did it give?
A: 106%

Q: With `Cc1ccc(-c2cnc3sc(C(=O)NCCc4ccccc4)c(C)n23)cc1` as the compound, how does the growth read?
A: 99.7%

Q: `Nc1ccc(Sc2ccc([N+](=O)[O-])c3nonc23)cc1` was tested. Which growth did it give?
A: 88.1%

Q: For `CN1C(=O)CNC(=O)[C@H](NC(=O)c2nc3ccccc3cc2O)CSSC[C@H]1C(=O)NCCc1nc2ccccc2cc1O`, which growth is on record?
A: 38%

Q: `CCOC(=O)c1c(C)nc2c(c1N)CC(=O)N2Cc1ccc(F)cc1` was tested. Which growth did it give?
A: 92.9%

Q: With `COc1ccc(/C=C(\C#N)n2nnc3c(F)cccc32)cc1` as the compound, how does the growth read?
A: 32.3%

Q: `Cc1cc(O)c(C2=NN(c3ccc(S(N)(=O)=O)cc3)C(c3ccccc3O)C2)cc1Cl` (stereo not given) was tested. Which growth did it give?
A: 36.8%

Q: For `O=C(Nc1nc2ccc(F)cc2s1)c1cccnc1Nc1ccc(Cl)cc1Cl`, which growth is on record?
A: -2.74% (active)

Q: With `COc1ccc(/C=N/Nc2cc(=O)[nH]c3ccc(C)cc23)cc1` as the compound, how does the growth read?
A: 69%

Q: With `Cc1nc(NC(=O)COc2ccc(/C=C3\Cc4ccc(Cl)cc4C3=O)cc2)sc1C` as the compound, how does the growth read?
A: 111%

Q: With `c1ccc(-c2nc3sc(-c4ccccc4)cn3n2)cc1` as the compound, how does the growth read?
A: 80%

Q: With `OC(COc1ccccc1)CN1CCN(c2ccc(Cl)cc2)CC1` (stereo not given) as the compound, how does the growth read?
A: 96.2%

Q: With `CC/C=C\C[C@@H]1C/C=C2/C(=O)C=C[C@H]2C/C=C\CCCC(=O)O1` as the compound, how does the growth read?
A: -89.3% (active)

Q: With `Cc1oc2nc[nH]c(=O)c2c1C(=O)/C=C/c1ccc(Br)cc1` as the compound, how does the growth read?
A: 8.55% (active)

Q: With `CCOc1c(B(O)O)cccc1-c1nc2ccc3[nH]ncc3c2c2c1CCCC2` as the compound, how does the growth read?
A: 86.7%

Q: For `COc1ccc(C(=O)N=Nc2c(O)n(C)c3ccccc23)cc1`, which growth is on record?
A: 89.1%

Q: How did the growth turn out when `CCOC(=O)c1cn2ncnc(Oc3ccc(NC(=O)NCCN4CCOCC4)c(Cl)c3)c2c1C` was run?
A: 98.5%

Q: With `O=C(CCN1C(=O)/C(=C/c2ccc(O)cc2)SC1=S)Nc1ccc(Cl)cc1` as the compound, how does the growth read?
A: 99.2%

Q: With `CC(=O)Oc1ccccc1C(=O)N=C1[Se]CCCN1C(=O)c1ccccc1OC(C)=O` as the compound, how does the growth read?
A: 74.8%

Q: `CC1=C(SCCC(=O)OC(C[Se]C2=C(C)C(=O)c3ccccc3C2=O)C(=O)NC(C)(C)C)C(=O)c2ccccc2C1=O` (stereo not given) was tested. Which growth did it give?
A: -99.4% (active)

Q: `COc1ccc(N)c(N)c1` was tested. Which growth did it give?
A: 105%

Q: How did the growth turn out when `Fc1cc(-c2nnc3n2NC(=Nc2ccc(Cl)cc2)CS3)c(Cl)cc1Cl` was run?
A: 88.9%

Q: For `COc1ccc(C2CC(c3ccc(Nc4ccnc5cc(Cl)ccc45)cc3)=NN2C=O)cc1` (stereo not given), which growth is on record?
A: 41.2%

Q: How did the growth turn out when `CCn1cnc2c1c(=O)[nH]c(=O)n2CC1CCC(CNS(=O)(=O)c2ccc(OC3CCOCC3)c(F)c2)CC1` (stereo not given) was run?
A: 60.1%

Q: With `CN1CCN(c2ccc(-c3ccc4ncc(C#N)c(Nc5ccc(F)c(Cl)c5)c4c3)cn2)CC1` as the compound, how does the growth read?
A: 82.9%

Q: For `CCc1ccc(Oc2c(-c3ccc(OCc4ccc(Cl)cc4)cc3O)n[nH]c2C(F)(F)F)cc1`, which growth is on record?
A: -14% (active)

Q: Which growth does the source give for `COc1ccc2cc(C(C)C(=O)Nc3ccc(-c4n[nH]c(=S)n4C4CCCCC4)cc3)ccc2c1` (stereo not given) here?
A: 67.5%

Q: With `C=CCc1cc(C)ccc1NC(C(=O)NCC(=O)OC)c1ccccc1` (stereo not given) as the compound, how does the growth read?
A: 102%

Q: `Cc1ccc(S(=O)(=O)Oc2ccc(NC(=O)c3ccc(Cl)cc3)cc2)cc1` was tested. Which growth did it give?
A: 99.9%

Q: `CCOC(=O)CCN(C(=O)Nc1ccccc1)C1CCCCC1` was tested. Which growth did it give?
A: 99.2%

Q: Which growth does the source give for `Cc1cc(=O)[nH]c(=O)n1Cc1cn(-c2c3ccccc3nc3ccccc23)nn1` here?
A: 78.9%

Q: For `C=C1C(=O)O[C@H]2[C@H]1CC/C(COC(=O)NCCOCCOCC(=O)Nc1ccc(OC)c(C(N)=O)c1O)=C\CC[C@@]1(C)O[C@@H]21`, which growth is on record?
A: 84.9%

Q: `OC(c1ccccc1)C(NC(Cc1ccccc1)c1ccccc1)c1ccccc1` (stereo not given) was tested. Which growth did it give?
A: 94.6%

Q: `COc1cc(C(=O)/C=C/c2c(Cl)nc3sccn23)cc(OC)c1OC` was tested. Which growth did it give?
A: 86.4%

Q: How did the growth turn out when `Cc1[nH]c(C(=O)Nc2ccc(C(=O)N3CCNCC3)cc2OC(C)C)c(Cl)c1Cl` was run?
A: 93.4%

Q: Which growth does the source give for `C=C1C(=O)O[C@H]2[C@H]1CC/C(COC(=O)C(C)c1ccc(CC(C)C)cc1)=C\CC[C@@]1(C)O[C@@H]21` (stereo not given in full) here?
A: 7.78% (active)

Q: How did the growth turn out when `C[C@]12CC[C@@H]3c4cc(OC(F)F)c(OS(N)(=O)=O)cc4CC[C@H]3[C@@H]1CC[C@@H]2O` was run?
A: 6.56% (active)

Q: With `O=C(O)c1cn(C2CC2)c2cc(N3CCN(C(=O)Nc4nc(-c5ccc(Cl)cc5)cs4)CC3)c(F)cc2c1=O` as the compound, how does the growth read?
A: -60.3% (active)
